Results published in PubChem BioAssay AID540333 (Southern Research Specialized Biocontainment Screening …, 2011).
Screen size: about 10,000 compounds; about 320 (3.2%) were called active. The sample holds actives, similar compounds and a random draw of the others, so the mix is not that of the screen. Rule as the data show it: active = CPE inhibition mostly above about 9.1% (no sharp cut-off); inactive = mostly below about 7.2%.

Assay: Dengue virus cytopathic effect inhibitors, cell-based, CPE readout, HTS (AID 540333)
Conditions: Dengue virus CPE inhibition in host cells, at 20 µM; active compounds read high

Row | SMILES | CPE inhibition
1 | COc1ccccc1CNC(=O)C(NS(=O)(=O)c1ccc2c(c1)OCCO2)C(C)C (stereo not given) | inactive
2 | O=C1C2C(c3ccccc3)=NN(c3ccccc3)C2C(=O)N1c1ccccc1 (stereo not given) | inactive
3 | CC(C)CC(=O)NC(c1ccccc1Cl)c1c(O)ccc2ccccc12 (stereo not given) | 69% (active)
4 | CCC(=O)c1ccc(-c2ccccc2)cc1 | inactive
5 | Cc1csc(NC(=O)[C@@H](NC(=O)c2ccccc2)C(C)C)n1 | 0.86% (inactive)
6 | COc1ccc(C2CC(c3ccccc3)=NN2C(=O)CSc2ncccn2)cc1 (stereo not given) | 0.205% (inactive)
7 | O=C1CN(C(=O)COC(=O)/C=C/c2ccc(OC(F)F)cc2)c2ccccc2N1 | inactive
8 | COc1cccc(N2C(C(C)=O)=NN(c3ccccc3)C2c2ccc(N3CCOCC3)cc2)c1 (stereo not given) | 2.42% (inactive)
9 | O=C(COc1ccc(Br)cc1Cl)NC1CCCCC1 | 0.99% (inactive)
10 | Cc1ccc(SCC(=O)NCc2ccncc2)cc1 | inactive
11 | COc1ccccc1NC(=O)c1c(Nc2ccccc2F)sc(C(=O)Nc2cccc(Cl)c2)c1N | 17.3% (active)
12 | COCC(C)NC(=O)c1ccccc1[N+](=O)[O-] (stereo not given) | 1.6% (inactive)
13 | Cc1ccc(CNC(=O)c2ccc3c(c2)S(=O)(=O)c2ccccc2C3=O)o1 | inactive
14 | O=C(COC(=O)c1oc2ccccc2c1COc1ccccc1)NCCN1C(=O)CSC1=O | 1.47% (inactive)
15 | O=C(NCc1ccccc1)/C(=C/c1ccc(OC(F)F)cc1)c1ccccc1 | 9.52% (active)
16 | CCN(Cc1ccccc1)C(=O)C1CCN(C/C(C)=C/c2ccccc2)CC1 | inactive
17 | O=C1CC(c2ccccc2)Sc2nc(-c3ccccc3)c(-c3ccccc3)n21 (stereo not given) | inactive
18 | CC(=O)c1cc(-c2ccccc2)n(CC(=O)Nc2cccc(C)c2C)c1C | 0.49% (inactive)
19 | CN(C)c1ccc(C(CNS(=O)(=O)c2ccc(F)cc2)c2c[nH]c3ccccc23)cc1 (stereo not given) | 36.1% (active)
20 | COC(=O)NNC(=O)COc1ccc2ccccc2c1Br | inactive
21 | COCCCN(C(=S)Nc1ccc(C)cc1Cl)C(C)c1ccncc1 (stereo not given) | inactive
22 | Clc1ccc(CNCc2cccs2)c(Cl)c1 | 0.01% (inactive)
23 | Cc1ccc(S(=O)(=O)N2CCCCC2)cc1C(=O)OCC(=O)NC(=O)NC12CC3CC(CC(C3)C1)C2 | 0.11% (inactive)

Row | SMILES | CPE inhibition
24 | O=C(CCC(=O)NCCCc1ccccc1)NCCCc1ccccc1 | inactive
25 | O=C(NC(=S)Nc1nc2c(s1)CCCC2)c1ccccc1 | 0.705% (inactive)
26 | CC(C)Cc1nc(Nc2ccc(S(=O)(=O)N3CCCC3)cc2)c2nnn(Cc3ccccc3)c2n1 | 19.9% (active)
27 | Cc1ccc(OCC(=O)Nc2cccc(S(=O)(=O)N3CCCCC3)c2)c([N+](=O)[O-])n1 | 0.73% (inactive)
28 | O=C1c2ccccc2C(=O)c2c1cccc2N1CCCC1 | 0.885% (inactive)
29 | O=C(/C=C/c1ccco1)NC(=S)Nc1nc(-c2ccc(Cl)cc2)cs1 | 1.57% (inactive)
30 | CCOc1cc(/C=C2\C(=O)N(c3cccc(C(F)(F)F)c3)C(=O)c3ccccc32)ccc1O | 17.1% (active)
31 | O=C(C1=NN[C@@H]2C(=O)N(c3cccc(C(F)(F)F)c3)C(=O)[C@H]12)C(c1ccccc1)c1ccccc1 | 0.31% (inactive)
32 | Cc1ccc(/C=N/n2c(C)cc(C)c(C#N)c2=O)o1 | 1.26% (inactive)
33 | O=C(CSc1nnc(SCc2ccccc2Cl)s1)N/N=C/c1c[nH]c2ccccc12 | 0.645% (inactive)
34 | Cc1cccc(N2CCN(C(=S)NCc3ccco3)CC2)c1C | 0.45% (inactive)
35 | CCOC(=O)/C=C(/C)N1N=C(c2ccc(OC)cc2)CC1c1cccc([N+](=O)[O-])c1 (stereo not given) | 0.895% (inactive)
36 | CCc1ccc(OCC(=O)N2c3ccccc3CCc3ccccc32)cc1 | 14.2% (active)
37 | O=C(C[n+]1cc(-c2ccccc2)n2c1CCC2)Nc1nc(-c2ccc(F)cc2)cs1 | 17% (active)
38 | CCC1CCCCN1C(=O)c1cccc(S(=O)(=O)Nc2cc(C(F)(F)F)ccc2Cl)c1 (stereo not given) | 3.38% (inactive)
39 | CCn1c(SCC(=O)N2c3ccccc3CCc3ccccc32)nnc1-c1ccc(OC)cc1 | 1.05% (inactive)
40 | Cc1ccccc1-n1c(-c2csc(C)c2C)n[nH]c1=S | 0.5% (inactive)
41 | Cc1c(N=C2NC(=O)/C(=C/c3ccc(O)cc3)S2)c(=O)n(-c2ccccc2)n1C | 0.27% (inactive)
42 | COc1ccc(NS(=O)(=O)c2ccc(C)c(NC(=O)NC3CCCCC3)c2)cc1 | 7.27% (active)
43 | COc1ccc(-c2csc3ncnc(Oc4ccc5c(C)cc(=O)oc5c4)c23)cc1 | inactive
44 | O=C(COC(=O)Cc1c[nH]c2ccccc12)Nc1cccc2ccccc12 | 0.635% (inactive)
45 | COc1ccc(C(=O)n2cc(C(=O)c3cc(C)ccc3O)cn2)cc1 | inactive
